Screens from PubChem BioAssay.
NPSR antag – blocks cAMP signaling of the human neuropeptide S receptor. CHO-NPSR cells, cAMP TR-FRET, antagonist mode. Potency, µM (doses to about 38.3 µM), without a hit: at the highest dose activity change, negative = inhibition, hits mostly inhibitors. 220,000 tested, 1% active; note: nearly all actives have a fitted effect of over 50% in size
Target sequence (Q6W5P4 whole entry, looked up): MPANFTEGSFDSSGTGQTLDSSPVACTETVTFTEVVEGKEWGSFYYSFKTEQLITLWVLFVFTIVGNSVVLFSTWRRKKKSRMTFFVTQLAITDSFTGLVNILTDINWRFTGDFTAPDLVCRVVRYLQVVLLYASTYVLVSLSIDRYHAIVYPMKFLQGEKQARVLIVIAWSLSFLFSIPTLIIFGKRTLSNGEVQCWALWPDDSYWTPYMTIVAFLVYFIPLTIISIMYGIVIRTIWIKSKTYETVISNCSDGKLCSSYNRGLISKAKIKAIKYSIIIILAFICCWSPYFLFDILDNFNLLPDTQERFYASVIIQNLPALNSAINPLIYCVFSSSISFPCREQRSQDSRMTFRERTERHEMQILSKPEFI
RORgamma inh – ROR gamma (mouse) transcription inhibition; P51450; Drosophila S2 Gal4-RORgamma UAS-luciferase reporter, 20 h; Potency, µM (doses to about 53.6 µM), without a hit: top-dose activity change, negative = inhibition, hits mostly inhibitors; 310,000 tested, 5.4% active; AID 2551; note: nearly all actives have a fitted effect of over 60% in size
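Luciferase reporter read in Schneider cells carrying Gal4-RORγ (mouse) and UAS-Photinus luciferase; cells given compound 1 h before 700 uM copper sulfate induction, then incubated 20 h at ambient temperature.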
VP16 counter – Gal4-VP16 reporter inhibition counter-screen. 310,000 tested, 3.5% active. Drosophila S2 Gal4-VP16 UAS-luciferase, luminescence, 20 h. AID 2546. Potency, µM (titrated, usually from 53.6 µM), inactives show top-dose activity, negative = inhibition, usual class: inhibitors;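 note: Gal4-VP16 expression switched on by copper sulfate through the metallothionein promoter; nearly all actives have a fitted effect of over 50% in size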
B2AR arrestin – beta2AR (human) beta-arrestin recruitment activity; beta-arrestin recruitment to beta2AR, cell-based reporter; Potency, µM (highest dose often 46.1 µM), inactives show at the highest dose activation, actives largely listed as activators; 330,000 tested, 0.02% active;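 note: 0% = DMSO controls and full agonism = EC100 isoproterenol or metaproterenol; nearly all actives have a fitted effect of over 65% in size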
The depositor's hits bear a star; ? = inconclusive; . = no result given; [ ] = remark or other dose. Shown are actives, neighbours in structure and some others; about 5.7% of the full set was active somewhere. Calls come from the whole dose curve; as a rule, active = well fitted curve in the direction sought with a large enough effect; inconclusive = small, poorly fitted or top-dose-only effect, or another doubt; inactive = no such curve, though single readings can be large; an effect the other way counts as inactive or inconclusive. Unless noted, % is set by controls: 0 for no effect and ±100 for the full control effect; potency is the fitted concentration of half-maximal effect.

SMILES	NPSR antag	RORgamma inh	VP16 counter	B2AR arrestin
CC1CCC(C(C)C)C(OC(=O)Cn2c(-c3ccc(F)cc3)[n+](C)c3ccccc32)C1 (stereo not drawn)	-15%	?	7.1µM*	0%
Cc1ccc(OCC(=O)Nn2c(C)nc3ccccc3c2=O)c(C(C)C)c1	-25%[46.1 µM]	-19%	22µM*	0%
Cc1ccccc1NC(=O)c1cc[n+]([O-])cc1	.	-29%	0%	0%
COC(=O)[C@H](CCSC)NC(=O)Nc1cccc(Br)c1	-7%	14%	2%	0%
COC(=O)COc1ccc(S(=O)(=O)Nc2ccccc2SC)cc1	-4%[46.1 µM]	-1%	0%	0%
CCN(C(=O)COC(=O)c1cc(=O)[nH]c2ccccc12)C1CCS(=O)(=O)C1 (stereo not drawn)	21%	0%	4%	0%
OCCN1CCN(Cc2cc(Cl)c3cccnc3c2O)CC1	-1%[46.1 µM]	5.6µM*	10µM*	?
COc1cccc(-c2nccc(NCCc3c[nH]c4ccc(OC)cc34)n2)c1	.	?	5%	.
CCn1c(-c2ccccc2SC)n[nH]c1=S	-1%	14µM*	-11%	0%
COc1cc(OC)c2c(c1C(CCN1CCCC(C)C1)c1ccc(N(C)C)cc1)OC(=O)CC2c1ccc(N(C)C)cc1 (stereo not drawn)	.	-3%	-11%	.
CC(C)(C)c1cn(-c2ccc(Cl)cc2)c(=S)[nH]1	-5%[46.1 µM]	4.5µM*	5.6µM*	5%
O=C(CSc1nnc(-c2c[nH]c3ccccc23)o1)N(Cc1ccccc1)c1ccc(F)cc1	7.9µM*	?	-8%	1%
CC(C)(C)NC(=O)NC(=O)COC(=O)CNS(=O)(=O)/C=C/c1ccccc1	5%	-8%	3%	0%
O=C(NC1C/C(=N/O)c2cc3c(cc21)OCO3)C(F)(F)F (stereo not drawn)	8%	-10%	7%	0%
COc1cccc([C@@H]2Oc3ccc(Br)cc3C(=O)[C@H]2OC(=O)NCCOc2ccccc2)c1	.	-1%	0%	.
Cc1cc(C(=O)N/N=C/c2c(C)[nH]n(-c3ccccc3)c2=O)n[nH]1	.	10µM*	?	0%
O=C(/C=C/c1ccc(Cl)cc1)NC(=S)Nc1ccc(NC(=O)c2ccco2)cc1	-5%	4.5µM*	7.1µM*	-1%
COc1ccc(C2/C=C\CN(C(=O)C3CC3)[C@H](Cc3ccccc3)C(=O)N2Cc2ccc(F)cc2)cc1 (stereo partly drawn)	?	11µM*	-20%	0%
CCC1=C[C@@H]2CN(C1)Cc1c([nH]c3ccccc13)[C@@](C(=O)OC)(c1cc3c(cc1OC)N(C)[C@@H]1[C@@](O)(C(=O)OC)[C@H](OC(C)=O)[C@]4(CC)C=CCN5CC[C@]31[C@@H]54)C2	.	9%	-8%	.
CC(Sc1ncccn1)C(=O)N1CCc2ccccc21 (stereo not drawn)	.	.	.	0%
Cc1cccc(-n2c(SCC(=O)Nc3ccc4c(c3)OCO4)nnc2-c2ccoc2C)c1	-15%[46.1 µM]	2µM*	?	0%
COC(=O)C1CCN(C(=O)C2CCN(C(=O)[C@@H](NS(=O)(=O)c3ccc(C)cc3)C(C)C)CC2)CC1	.	1.1µM*	?	0%
C/C(=N/Nc1cc(-c2ccccc2)nc(-c2ccccc2)n1)c1ccc(O)cc1	-45%	-1%[10 µM]	-28%	2%
O=C(N/N=C/c1cc(Cl)ccc1O)C(=O)Nc1ccccc1OC(F)(F)C(F)F	-16%	0.89µM*	2.5µM*	-1%
CCOC(=O)/C=C(\C)Sc1cc(=O)oc2ccccc12	9%	2%	24%	0%
SMILES	NPSR antag	RORgamma inh	VP16 counter	B2AR arrestin
CN(C(=O)CN1C(=O)/C(=C/c2ccccc2F)SC1=S)C1CCS(=O)(=O)C1 (stereo not drawn)	.	-26%	1%	0%
CC(=O)c1cccc(NC(=S)NCCc2ccc(Cl)cc2)c1	-11%	13µM*	?	0%
Fc1ccc(-c2nc3nc4ccccc4nc3n2Cc2ccco2)cc1	-25%[7.67 µM]	?	2%	7%
CC[C@H]1C(c2ccccc2)=NN(c2ccccc2)[C@@H]1CO	.	-14%	?	.
COc1ccc(NC(=S)NNC(=O)CCn2cc([N+](=O)[O-])cn2)cc1	4%	-43%	0%[10 µM]	-1%
COc1ccc(Cc2nnc(Nc3ccc(Cl)cc3)[nH]c2=O)cc1	3%	-16%	2%	6%
CCOC(=O)Cc1nnc(NC(=O)CCc2ccccc2)s1	.	0%	-5%	0%
C#CC(=O)N(c1ccc(OC)cc1OC)C(C(=O)NC1CCCC1)c1cccs1 (stereo not drawn)	?	6.3µM*	7.9µM*	1%
Cc1ccc(C(=O)C[n+]2cc(-c3ccc(C)cc3)n3c2CCCCC3)cc1	-2%[46.1 µM]	?	5µM*	0%
O=C(O)C1Nc2c(O)cc(Cl)c([N+](=O)[O-])c2C2C=CCC12 (stereo not drawn)	-11%	10µM*	-8%	-1%
CS/C(Nc1cc(Cl)ccc1Cl)=C(/C#N)C(=O)c1ccco1	?	10µM*	14µM*	0%
COCCn1c(SCC(=O)Nc2cccc(S(N)(=O)=O)c2)nc2cc(Cl)ccc2c1=O	-5%	35%	4%	0%
O=C(NC(=S)N1CCN(c2ccc([N+](=O)[O-])cc2)CC1)c1ccccc1Cl	-39%	0.45µM*	1.4µM*	0%
O=C(CCl)N1N=C(c2ccco2)CC1c1ccco1 (stereo not drawn)	.	10µM*	?	0%
Cc1cccc(Oc2ccc3c(c2)cc(C(=O)O)n3C)c1	.	?	-4%	-1%
CCCNC(=S)Nc1ccc(S(N)(=O)=O)cc1	-2%	2%	-6%	-1%
Cc1cc(SC#N)cc(C)c1NC(=O)CCl	-15%	3.5µM*	5µM*	0%
CCOC(=O)Cc1csc(NC(=S)NC(=O)c2ccccc2C)n1	-13%[46.1 µM]	11µM*	-28%	0%
Cc1cc(C)c(C(N)=O)c(NCCc2ccccc2)n1	7%[46.1 µM]	-3%	-4%	0%
